The values below come from PubChem BioAssay (NCATS).

Inconclusive results are not listed. Unmarked numbers belong to inactive results. The source made the active and inactive calls. Calls come from the whole dose curve; as a rule, active = well fitted cell-killing curve with a large enough effect; inconclusive = small, poorly fitted or top-dose-only effect, or effect the other way; inactive = no such curve, though single readings can be large or run the other way.
Potency is the fitted concentration of half-maximal effect.

A short description of the experiment: Quantitative High-Throughput drug screen in 47 multiple myeloma cell lines against the NCATS MIPE library collection: OCIMY5_PLB cell viability assay (AID 1918988). Note: nearly all actives have a fitted effect of over 65% in size. The following applies: OCI-MY5 myeloma viability, ATP luminescence, 48 h; series mostly up to 45.8 µM; viability, % of control: at the top concentration. An excerpt:
PI: Beverly A. Mock Ph.D.
Laboratory of Cancer Biology and Genetics,
Center for Cancer Research, National Cancer Institute,
National Institute of Health, Bethesda, Maryland
Drug resistance and disease progression are common in multiple myeloma (MM) patients, underscoring the need for new therapeutic combinations. […] We hypothesized that effective combinations would reduce MYC expression and enhance p16 activity. […] These preclinical data identify potentially useful drug combinations for evaluation in drug-resistant MM and reveal potential mechanisms of combined drug sensitivity.
Described herein is the primary MIPE qHTS used to cherrypick compounds. Validated compounds were then further tested for potential synergistic activiy.
[1] Peat TJ, Gaikwad SM, Dubois W, Gyabaah-Kessie N, Zhang S, Gorjifard S, Phyo Z, Andres M, Hughitt VK, Simpson RM, Miller MA, Girvin AT, Taylor A, Williams D, D'Antonio N, Zhang Y, Rajagopalan A, Flietner E, Wilson K, Zhang X, Shinn P, Klumpp-Thomas C, McKnight C, Itkin Z, Chen L, Kazandijian D, Zhang J, Michalowski AM, Simmons JK, Keats J, Thomas CJ, Mock BA. Drug combinations identified by high-throughput screening promote cell cycle transition and upregulate Smad pathways in myeloma. Cancer Lett. 2023 Aug 1;568:216284. doi: 10.1016/j.canlet.2023.216284. Epub 2023 Jun 24. PMID: 37356470; PMCID: PMC10408729.
SEQUENCE No. (e.g., 1, 2, 3, etc.); […] (e.g., Cells, Incubation, Reagent, etc.); VALUE and DESCRIPTION.
1; Cells; 5 uL; white, solid bottom 1536-well Greiner assay plate.
2; Compounds; 23 nL; Kalypsis pin tool (Wako USA) equipped with a 1536-well pin head to transfer to the assay plates.
3; Incubation; 48 hours; 37C incubation.
4; Reagent;5uL; CellTiter Glo (Promega).
5; Detector; 425V; Luminescence; Viewlux PerkinElmer.
NOTES (numbers refer to Sequence numbers above)
1. The cell-based screening methods employed in this study were like those previously published. Briefly, the corresponding myeloma cell lines were screened in 1,536-well plates with 500 cells, 5-uL per well for inhibition of cell viability (assessed by measuring ATP levels with CellTiterGlo).
2. NCATS MIPE 4.0 library of approved and investigational drugs were added using the Kalypsis pin tool. Wells treated with DMSO only for 100% viability and media only for 0% viability were used as controls.
3. The assay plates were covered and incubated for 48 hours in a 37C, 5% CO2 incubator with controlled humidity.
4. After 48 hours, CellTilter-GloTM luminescent substrate mix (Promega) reagent was added to the assay plate and plates we incubated for 5 min at room temperature.
5. Signal was measured as median relative luminescence units on a ViewLux (PerkinElmer) multiplate reader.
[1] Heske CM, Davis MI, Baumgart JT, Wilson K, Gormally MV, Chen L, Zhang X, Ceribelli M, Duveau DY, Guha R, Ferrer M, Arnaldez FI, Ji J, Tran HL, Zhang Y, Mendoza A, Helman LJ, Thomas CJ. Matrix Screen Identifies Synergistic Combination of PARP Inhibitors and Nicotinamide Phosphoribosyltransferase (NAMPT) Inhibitors in Ewing Sarcoma. Clin Cancer Res. 2017 Dec 1;23(23):7301-7311. doi: 10.1158/1078-0432.CCR-17-1121. Epub 2017 Sep 12. PMID: 28899971; PMCID: PMC6636827.
As to `Oc1cccc(-c2nc(N3CCOCC3)c3oc4ncccc4c3n2)c1`, the Potency is 0.382 µM (active).
On the same count and under the same terms, with `NC(=O)c1ccc(-c2nc(-c3ccc4c(c3)OCCO4)c(-c3ccccn3)[nH]2)cc1` the figure was 18.7 µM (active); with `CNC[C@H](O)c1cccc(O)c1`, 0.332 µM (active).
The same measure, in the same setting: with `COc1cccc2cc(-c3nc(C4CCC(C(=O)O)CC4)n4ncnc(N)c34)[nH]c12` (stereo not given) the figure was 1.32 µM (active); with `Cc1ccc(-n2nc(C(C)(C)C)cc2NC(=O)Nc2ccc(OCCN3CCOCC3)c3ccccc23)cc1`, 20.9 µM (active).
Same read-out and setting: with `O=C(Nc1cccnc1)N1CCC(Cc2cccc(Oc3ccc(C(F)(F)F)cn3)c2)CC1` the figure was 18.7 µM (active); with `Cn1cnc2c(F)c(Nc3ccc(Br)cc3Cl)c(C(=O)NOCCO)cc21`, 9.35 µM (active).
For `C[C@]12CC[C@H](O)CC1=CC[C@@H]1[C@H]2CC[C@]2(C)C(c3cccnc3)=CC[C@H]12`, the “viability, % of control” value was 146% [at 23.2 µM].
Consider `CC(=O)NC(C)c1ccc(Oc2ccc(OC(C)C)cc2)cc1` (stereo not given), for which the Potency is 16.6 µM (active).
For `COc1ccc2nc(S(=O)Cc3ncc(C)c(OC)c3C)[nH]c2c1` (stereo not given), the “viability, % of control” value was 141%.
As to `Cc1cc(-c2ccc(CC(=O)Nc3ccc(-c4cccnc4)cc3)cc2)ccn1`, the Potency is 16.6 µM (active).
`CNCc1ccc(-c2[nH]c3cc(F)cc4c3c2CCNC4=O)cc1`: the “viability, % of control” value was 167%.
In the case of `CCCS(=O)(=O)Nc1ccc(F)c(C(=O)c2c[nH]c3ncc(-c4ccc(Cl)cc4)cc23)c1F`, the Potency is 13.2 µM (active).
Same read-out and setting: with `NCCCC(N)(C(=O)O)C(F)F` (stereo not given) the figure was 0.332 µM (active); with `COc1ccccc1[C@H](c1cccc2ccccc12)[C@@](C)(C#N)C(=O)N1CCC(c2cccc(C(F)(F)F)c2)CC1`, 4.69 µM (active).
As for `Nc1nc2c(ncn2COCCO)c(=O)[nH]1`, the “viability, % of control” value is 178%.
The same measure, in the same setting: next, `N[C@@H]1CONC1=O`: 144%; `COc1ccccc1-c1cccc(-c2c(O)c3cc(C#N)c(Cl)cc3[nH]c2=O)c1`: 140% [at 92.2 µM].
As to `CN(C)C(=O)c1ccc(S(=O)(=O)c2ccc(NC(=O)[C@@](C)(O)C(F)(F)F)c(Cl)c2)cc1`, the Potency is 20.9 µM (active).
On the same count and under the same terms, next, `COc1cc(Oc2ccnc3cc(OC)c(OC)cc23)ccc1NC(=O)NC(C)c1nccs1` (stereo not given): 16.6 µM (active).
Still for that read-out and setting: next, `Cc1cc(Nc2nc(N[C@@H](C)c3ncc(F)cn3)ncc2Cl)n[nH]1`: 7.43 µM (active).
Regarding `CS(=O)(=O)Oc1ccc2c(NC(N)=O)c(C(=O)c3ccc(Cl)cc3Cl)oc2c1`, the “viability, % of control” value was 171%.
As to `CCC(C)(C)C(=O)O[C@H]1C[C@@H](C)C=C2C=C[C@H](C)[C@H](CC[C@@H]3C[C@@H](O)CC(=O)O3)[C@H]21`, the Potency is 18.7 µM (active).
Regarding `CCN(c1ccccc1)c1cc(NC)[n+](C)c(C)n1`, the Potency was 20.9 µM (active).
For the compound `CNC(=O)c1ccc(N2C(=S)N(c3ccc(C#N)c(C(F)(F)F)c3)C(=O)C2(C)C)cc1F`, the “viability, % of control” value was 147%.
Regarding `CC(C)(N)C(=O)N[C@H](COCc1ccccc1)C(=O)N1CCC2(CC1)CN(S(C)(=O)=O)c1ccccc12`, the Potency is 16.6 µM (active).
The same measure, in the same setting: with `COc1ccc(-c2ccc3c(N4CCOCC4)nc(N4C[C@@H](C)O[C@@H](C)C4)nc3n2)cc1CO` the figure was 1.48 µM (active).
On the same count and under the same terms, with `O=c1[nH]c(-c2ccc(C(F)(F)F)cc2)nc2c1CSCC2` the figure was 5.26 µM (active); with `CC[C@@H](C)[C@H](NC(=O)[C@H](CC1CCCCC1)NC(=O)c1ccno1)C(=O)N1CCC2(CCc3ccccc32)CC1`, 8.33 µM (active); with `OCCn1cc(-c2cnc3nnn(Cc4ccc5ncccc5c4)c3n2)cn1`, 9.35 µM (active).
Take `C[C@H](NC(=O)Cc1cc(F)cc(F)c1)C(=O)N[C@@H]1C(=O)N(C)c2ccccc2-c2ccccc21`: the Potency was 16.6 µM (active).
As to `COc1ccc(CC2=NN3C([C@@H](CCc4ccccc4)[C@@H](C)O)=NC(C)C3C(=O)N2)cc1OC` (stereo not given in full), the “viability, % of control” value was 161%.
For `COc1ccc2c3n(c(=NC(=O)c4cccnc4)nc2c1OC)CCN3`, the Potency is 3.72 µM (active).
The same measure, in the same setting: with `CN(C)c1ccc(C2Nc3ccc4ccccc4c3C3=C2C(=O)CC(C)(C)C3)cc1Br` (stereo not given) the figure was 23.5 µM (active); with `Nc1nccc(-c2ccc3noc(-c4ccc(Cl)cc4)c3c2)n1`, 18.7 µM (active).
On the same count and under the same terms, with `O=C(Nc1nc2ccccc2n1CCN1CCOCC1)c1cccc([N+](=O)[O-])c1` the figure was 5.9 µM (active).
Regarding `Clc1cccc(Cl)c1NC1=NCCN1`, the “viability, % of control” value is 147%.
On the same count and under the same terms, with `O=C(O)CCc1ccc(NCc2cccc(Oc3ccccc3)c2)cc1` the figure was 151%; with `CN1CCN(CCCN2c3ccccc3Sc3ccc(C(F)(F)F)cc32)CC1`, 168%.
For the compound `CCCS(=O)(=O)Nc1ccc(F)c(C(=O)c2c[nH]c3ncc(Cl)cc23)c1F`, the Potency is 14.8 µM (active).
